From the supplement of paper PMC9262897, “Low-cost anti-mycobacterial drug discovery using engineered E. coli” (Nature Communications, 2022)
Counter-ions that a name gives are not always drawn. ± gives the standard deviation of the averaged measurements.

System: E. coli TESEC Alr+ wild-type control
Experiment: growth (OD600 after 10 h); higher = more growth (less inhibition)
Settings: compound 0.1 mM; raw OD600 reference: median of DMSO wells 0.241, cell-free background 0.041
Procedure: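 TESEC Mtb Alr E. coli, or the Alr+ wild-type control, in 384-well plates with Prestwick library compounds at 0.1 mM and 1% DMSO, across arabinose induction levels of 1E3 to 1E7 nM. Growth is read as OD600 after 10 h at 37 °C in triplicate biological replicates.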

SMILES	growth
CN(C)CCN(Cc1ccc(Cl)cc1)c1ccccn1 [Chloropyramine hydrochloride]	0.189 ± 0.0042
O=C1NCCN1CCN1CCC(c2cn(-c3ccc(F)cc3)c3ccc(Cl)cc23)CC1 [Sertindole]	0.0429 ± 0.0029
O=C1NCC2(CCN(CCc3ccccc3)CC2)O1 [Fenspiride hydrochloride]	0.248 ± 0.0052
CC(C)[C@H]1CC[C@H](C(=O)N[C@H](Cc2ccccc2)C(=O)O)CC1 [Nateglinide]	0.181 ± 0.0028
CCOC(=O)[C@H](CCc1ccccc1)N[C@@H](C)C(=O)N1CCC[C@H]1C(=O)O [Enalapril maleate]	0.247 ± 0.014
CC1(C)O[C@@H]2[C@@H](CO[C@@]3(COS(N)(=O)=O)OC(C)(C)O[C@@H]23)O1 [Topiramate]	0.234 ± 0.0043
c1ccc2c(c1)CCCc1cc(NCCN3CCOCC3)nnc1-2	0.215 ± 0.0088
CC[C@@H]1C(=O)OC[C@@H]1Cc1cncn1C [Pilocarpine nitrate]	0.231 ± 0.0064
Cn1ccnc1S [Methimazole]	0.257 ± 0.0088
NC[C@H]1O[C@H](O[C@H]2[C@H](O)[C@@H](O[C@H]3O[C@H](CO)[C@@H](O)[C@H](N)[C@H]3O)[C@H](N)C[C@@H]2N)[C@H](N)C[C@@H]1O [Tobramycin]	0.0408 ± 0.00049
O=C1C(CC[S+]([O-])c2ccccc2)C(=O)N(c2ccccc2)N1c1ccccc1 (stereo not given) [Sulfinpyrazone]	0.167 ± 0.0026
C=C1/C(=C\C=C2/CCC[C@]3(C)[C@@H]([C@H](C)CCCC(C)C)CC[C@@H]23)C[C@@H](O)C[C@@H]1O [Alfacalcidol]	0.0884 ± 0.006
C[C@H](O)C(=O)Nc1c(I)c(C(=O)NC(CO)CO)c(I)c(C(=O)NC(CO)CO)c1I [Iopamidol]	0.261 ± 0.011
CCCCNc1cc(C(=O)O)cc(S(N)(=O)=O)c1Oc1ccccc1 [Bumetanide]	0.234 ± 0.0058
CN(C)CCCOc1nn(Cc2ccccc2)c2ccccc12 [Benzydamine hydrochloride]	0.183 ± 0.0043
CCn1nc(C(=O)O)c(=O)c2cc3c(cc21)OCO3 [Cinoxacin]	0.0813 ± 0.0028
CCCCOC(=O)c1ccc(N)cc1 [Butamben]	0.194 ± 0.0098
C#C[C@]1(O)CC[C@H]2[C@@H]3CCC4=CCCC[C@@H]4[C@H]3CC[C@@]21C [Lynestrenol]	0.237 ± 0.0046
CCc1c2c(nc3ccc(OC(=O)N4CCC(N5CCCCC5)CC4)cc13)-c1cc3c(c(=O)n1C2)COC(=O)[C@]3(O)CC [Irinotecan hydrochloride trihydrate]	0.234 ± 0.0062
CN(C)CCn1nnnc1SCC1=C(C(=O)O)N2C(=O)[C@@H](NC(=O)Cc3csc(N)n3)[C@H]2SC1 [Cefotiam hydrochloride]	0.11 ± 0.0087

SMILES	growth
O=S(=O)(O)c1cc(O)ccc1O [Ethamsylate]	0.252 ± 0.0066
NNC(=O)c1ccncc1 [Isoniazid]	0.242 ± 0.0073
O=C(O)/C=C/c1ccc(Cn2ccnc2)cc1 [Ozagrel hydrochloride]	0.229 ± 0.006
NCCC[C@H](N)CC(=O)N[C@H]1CNC(=O)[C@H]([C@H]2C[C@H](O)NC(N)=N2)NC(=O)/C(=C/NC(N)=O)NC(=O)[C@H](CO)NC(=O)[C@H](CO)NC1=O [Viomycin sulfate]	0.178 ± 0.011
CC1CS(=O)(=O)CCN1/N=C/c1ccc([N+](=O)[O-])o1 (stereo not given) [Nifurtimox]	0.04547 ± 0.00025
CC(C)C(=O)Nc1ccc([N+](=O)[O-])c(C(F)(F)F)c1 [Flutamide]	0.191 ± 0.0072
Nc1ccc(S(=O)(=O)Nc2cnc3ccccc3n2)cc1 [Sulfaquinoxaline sodium salt]	0.221 ± 0.0039
Cc1cnc(NC(=O)C2=C(O)c3ccccc3S(=O)(=O)N2C)s1 [Meloxicam]	0.148 ± 0.0039
CCCc1ncc(C[n+]2ccccc2C)c(N)n1 [Amprolium hydrochloride]	0.245 ± 0.0098
COc1cc(C(=O)OCCCN2CCCN(CCCOC(=O)c3cc(OC)c(OC)c(OC)c3)CC2)cc(OC)c1OC [Dilazep dihydrochloride]	0.174 ± 0.0063
CC(C)(O/N=C(\C(=O)N[C@@H]1C(=O)N2C(C(=O)[O-])=C(C[n+]3ccccc3)CS[C@H]12)c1csc(N)n1)C(=O)O [Ceftazidime pentahydrate]	0.0434 ± 0.00087
O=C(c1ccc(OCCN2CCCCC2)cc1)c1c(-c2ccc(O)cc2)sc2cc(O)ccc12 [Raloxifene hydrochloride]	0.0456 ± 0.0048
CS(=O)(=O)c1ccc([C@@H](O)[C@@H](CO)NC(=O)C(Cl)Cl)cc1 [Thiamphenicol]	0.0517 ± 0.0013
CN(C)CC/C=C1\c2ccccc2CSc2ccccc21 [Dosulepin hydrochloride]	0.168 ± 0.0019
CCOc1nc2cccc(C(=O)O)c2n1Cc1ccc(-c2ccccc2-c2nnn[nH]2)cc1 [Candesartan]	0.238 ± 0.0077
CCc1cc(C(N)=S)ccn1 [Ethionamide]	0.243 ± 0.0035
CN(C)CCCC1(c2ccc(F)cc2)OCc2cc(C#N)ccc21 (stereo not given) [Citalopram Hydrobromide]	0.207 ± 0.0054
Cn1c(=O)c2c(ncn2C)n(C)c1=O [Caffeine]	0.233 ± 0.0046
COc1ccc(C(=O)NCc2ccc(OCCN(C)C)cc2)cc1OC [Itopride]	0.241 ± 0.0038
Cn1cnc([N+](=O)[O-])c1Sc1ncnc2[nH]cnc12 [Azathioprine]	0.126 ± 0.017
